Test results published in ChEMBL document CHEMBL3988442, “University of Dundee, Small-Polar-MMV Screening Library” (2021).
Out of some 48,000 compounds screened, about 13,000 (27%) showed an effect of 50% or more. The list shows a part of the results.

Test system: Wolbachia pipientis
Test: Anti-Wolbachia Cell-Based Screen
Assay type: functional
Parameters: scale not given: in the data most compounds retested in dose-response had high values
Details: 5 µM

In order of falling “Percent Effect” value:
1. Cc1ncc(CNCCO)c2cc(C(=O)c3ccc(Br)cc3)oc12.Cl  215.6%
2. CN(Cc1ccsc1)C(=O)Cn1c(CS(C)(=O)=O)nc2ccccc21  150.1%
3. Cc1ncc(CN(C)CCO)c2cc(C(=O)c3ccc(Br)cc3)oc12.Cl  142.2%
4. CS(=O)(=O)N1CCOCC2(CCN(Cc3ccoc3)CC2)C1.O=C(O)C(F)(F)F  115.7%
5. CN1CCOCC12CCN(Cc1ccoc1)CC2.O=C(O)C(F)(F)F.O=C(O)C(F)(F)F  109%
6. O=C(O)C(F)(F)F.O=c1ccc2c(n1CC1CC1)CCC(NCc1cccs1)C2 (stereo not given)  108.8%
7. Cc1ncc(CNCC(C)O)c2cc(C(=O)c3ccc(Br)cc3)oc12.Cl (stereo not given)  102.9%
8. COc1ncccc1CNC1CCc2c(ccc(=O)n2C)C1.O=C(O)C(F)(F)F.O=C(O)C(F)(F)F (stereo not given)  100.1%
9. COc1ncccc1CNC1CCc2c(ccc(=O)n2CC2CC2)C1.O=C(O)C(F)(F)F.O=C(O)C(F)(F)F (stereo not given)  98.83%
10. COCCn1c2c(ccc1=O)CC(NCc1cccnc1OC)CC2.O=C(O)C(F)(F)F.O=C(O)C(F)(F)F (stereo not given)  97.75%
11. Cc1ncc(CNC(C)(C)CO)c2cc(C(=O)c3ccc(Br)cc3)oc12  82.9%
12. Cc1ccc(CN2CCC3(CC2)CCN(Cc2ccoc2)CC3)cc1.O=C(O)C(F)(F)F.O=C(O)C(F)(F)F  17.41%
13. COCCN(Cc1sccc1C)C(=O)C1CCCN(C(N)=O)C1 (stereo not given)  10.64%
14. COC(=O)c1oc(CNC(C)(C)CO)cc1C  5.82%
15. Cc1oc(CN(C)C(=O)c2ccc(Br)cc2)cc1C(=O)O  5.692%
16. COc1ncc(C(=O)NCc2ccc(Br)cc2)cn1  4.726%
17. COc1ncccc1CN1CCc2[nH]nc(C(=O)N3CCCC3C)c2C1.O=C(O)C(F)(F)F.O=C(O)C(F)(F)F (stereo not given)  4.676%
18. CS(=O)(=O)CCNC(=O)C1(c2cccc(Cl)c2)CCCCC1  4.174%
19. COC(=O)c1ccc(C(=O)NCc2ccc(Br)cc2)cn1  0.8592%
20. CN1CCc2[nH]nc(C(=O)N3CCCC4(CN(C)C(=O)O4)C3)c2C1 (stereo not given)  0.3528%
21. COCCN1C(=O)CC[C@]12CC[C@@H](NCc1cccnc1OC)CC2.O=C(O)C(F)(F)F.O=C(O)C(F)(F)F  -1.329%
22. COCCN1CCN(CC(=O)N(C)Cc2ccsc2)CC1  -3.337%
23. Cn1c2c(ccc1=O)CC(Nc1ncc(F)cn1)CC2.O=C(O)C(F)(F)F (stereo not given)  -3.561%
24. COC(=O)c1ccc(N2CCC(N(C)c3ccccc3)CC2)nn1  -3.944%
25. CN(Cc1ccsc1)C(=O)CS(=O)(=O)Cc1ccc(Cl)c(Cl)c1  -4.981%
26. CS(=O)(=O)N1CCOCC2(CN(Cc3ccsc3)CCO2)C1.O=C(O)C(F)(F)F (stereo not given)  -5.064%
27. CS(=O)(=O)N1CCOCC2(CCN(Cc3ccc[nH]3)CC2)C1.O=C(O)C(F)(F)F  -6.777%
28. CC(O)CNCc1ccccc1C(F)(F)F.Cl (stereo not given)  -7.899%
29. Cc1cc(-c2nnn(CCC(N)=O)n2)ccc1F  -8.55%
30. CN(C)C(=O)Cn1c2c(ccc1=O)CC(NCc1ccoc1)CC2.O=C(O)C(F)(F)F (stereo not given)  -9.512%
31. O=C(CCC1CCCO1)NCc1ccnc(-n2cccn2)c1 (stereo not given)  -9.533%
32. Cc1noc2ncnc(N3CCC(O)(Cn4ccnc4)CC3)c12  -11.6%
33. O=C(CCc1ccsc1)NCc1ccnc(OC2CCOCC2)c1  -13.16%
34. CC(C)c1cc(NCC2(N3CCOCC3)CCCCC2)ncn1  -13.37%
35. Cc1ncsc1CCN(C)Cc1ccc(CO)o1  -28.69%
